Only some compounds are listed: those with a hit (about 11% of all), similar ones and a draw of the others.
G9a block: qHTS Assay for Inhibitors of Histone Lysine Methyltransferase G9a | Histone-lysine N-methyltransferase EHMT2 (Homo sapiens), Q96KQ7 | G9a H3K9 monomethylation, AlphaScreen, 2 h | Potency, µM (series often up to 102 µM), for inactives: at the highest dose activity, negative = inhibition, most hits filed as inhibitors | 350,000 compounds, 8.8% hits | AID 504332, 2011; further: on the % scale 0 is the no-effect control and ±100 the full control effect; nearly all actives have a fitted effect of over 75% in size
Target sequence (Q96KQ7 913-1193 limits assumed): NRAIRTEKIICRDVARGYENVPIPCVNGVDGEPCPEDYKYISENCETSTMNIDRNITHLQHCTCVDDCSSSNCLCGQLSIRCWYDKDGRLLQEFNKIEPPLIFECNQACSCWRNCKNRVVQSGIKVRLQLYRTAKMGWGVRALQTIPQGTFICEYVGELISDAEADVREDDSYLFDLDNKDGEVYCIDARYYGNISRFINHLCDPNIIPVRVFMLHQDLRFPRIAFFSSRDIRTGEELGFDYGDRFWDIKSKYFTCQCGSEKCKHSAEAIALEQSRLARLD
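AlphaScreen read-out: biotin-H3K9 peptide (500 nM) methylation by 20 nM enzyme with 20 uM SAM, 2 h at room temperature after 15 min compound preincubation; anti-monomethyl H3K9 antibody plus donor/acceptor beads, 10 min dark.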
BAZ2B block: qHTS Assay for Inhibitors of BAZ2B; Bromodomain adjacent to zinc finger domain protein 2B (Homo sapiens), Q9UIF8; AlphaScreen BAZ2B-H3K14Ac peptide displacement; Potency, µM (titrated, usually from 114 µM), for inactives: at the top dose activity change, negative = inhibition, hits mostly inhibitors; 360,000 compounds, 4.4% hits; further: on the % scale 0 is the no-effect control and ±100 the full control effect; nearly all actives have a fitted effect of over 60% in size
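In this displacement format the biotinylated H3(5-23) peptide acetylated at Lys14 serves as ligand at 50 nM, with BAZ2B at 50 nM in PBS pH 7.4 containing 0.01% Tween-20. Donor and acceptor beads are 10 ug/mL final.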
L3MBTL1 block: qHTS Assay for the Inhibitors of L3MBTL1; Lethal(3)malignant brain tumor-like protein 1 (Homo sapiens), Q9Y468; AlphaScreen L3MBTL1–H3K9me1 peptide binding; Potency, µM (titrated, usually from 57.1 µM), inactives show top-dose activity, negative = inhibition, most hits filed as inhibitors; 230,000 compounds, 0.66% hits; AID 485360, 2010; further: on the % scale 0 is the no-effect control and ±100 the full control effect; nearly all actives have a fitted effect of over 60% in size
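L3MBTL1 50 nM + b-AHA-H3(1-15)K9me1 75 nM, 30 min RT; compound added, 30 min RT; streptavidin donor/Ni-chelate acceptor beads 10 ug/mL each final, 30 min RT dark; AlphaScreen read.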
JMJD2A Tudor: qHTS Assay for Inhibitors of JMJD2A-Tudor Domain. AID 504339, 2011. 390,000 compounds, 4.4% hits. Potency, µM (series often up to 114 µM), for the others: top-dose activity change, negative = inhibition, most hits filed as inhibitors. Lysine-specific demethylase 4A (Homo sapiens), O75164. AlphaScreen JMJD2A-Tudor / H3K4me3 peptide binding; further: on the % scale 0 is the no-effect control and ±100 the full control effect; nearly all actives have a fitted effect of over 50% in size
HP1b binding inh: HTS for Inhibitors of HP1-beta Chromodomain Interactions with Methylated Histone Tails; Chromobox protein homolog 1 (Homo sapiens), P83916; AlphaScreen HP1-beta / biotin-H3K9me3 peptide binding; Potency, µM (series often up to 114 µM), inactives show at the top dose activity change, negative = inhibition, hits mostly inhibitors; 390,000 compounds, 0.56% hits; further: nearly all actives have a fitted effect of over 70% in size
Target sequence (P83916 whole entry, looked up): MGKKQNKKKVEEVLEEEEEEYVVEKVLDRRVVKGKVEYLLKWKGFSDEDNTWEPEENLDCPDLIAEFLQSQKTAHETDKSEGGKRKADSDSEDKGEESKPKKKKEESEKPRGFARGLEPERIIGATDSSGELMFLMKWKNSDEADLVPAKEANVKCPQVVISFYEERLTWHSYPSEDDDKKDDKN
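HP1-beta protein (50 nM final) preincubated 30 min at room temperature with biotinylated H3(1-18)K9me3 peptide (50 nM) in PBS pH 7.4, 0.01% Tween-20, then compound added for 30 min. AlphaScreen streptavidin donor/nickel chelate acceptor beads (10 ug/mL final), 30 min dark, luminescence read.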
The depositor's hits bear a star; ? = inconclusive; nt = not tested or not shown; [ ] = dose if it differs, or a comment. The call rests on the fitted dose curve; in most records, active means well fitted inhibition curve with a large enough effect; inconclusive means small, poorly fitted or top-dose-only effect; inactive means no such curve, though single readings can be large or run the other way. Potency means the concentration at half of the fitted maximal effect.

SMILES	G9a block	BAZ2B block	L3MBTL1 block	JMJD2A Tudor	HP1b binding inh
O=C(COC(=O)/C=C/c1ccc([N+](=O)[O-])cc1)Nc1ccc2[nH]c(=O)[nH]c2c1	50.1µM*	4.9%	-2.8%	-14.5%	8.6%
Cc1ccc(Nc2nn3c(=O)c4cc5c(cc4nc3s2)OCO5)cc1Cl	-12.0%[59 µM]	0.0%	nt	-11.6%	3.0%
Clc1ccc(CN2CCN(c3ncccn3)CC2)cc1	nt	?	3.6%	12.6µM*	11.7%
Oc1ccc(Cl)cc1Nc1nc(NCC2CCCO2)c2ccccc2n1 (configuration not stated)	nt	nt	nt	-22.2%	25.1%
Cc1ccc(NC(=O)Cn2c(=O)n(-c3ccc(Cl)c(Cl)c3)c(=O)c3c(C)c(C)sc32)c(C)c1	-13.6%[59 µM]	1.2%	nt	-10.2%	25.3%
Cc1cc2c(s1)c1cnn(Cc3c(F)cc(F)cc3F)c(=O)c1n2C	nt	nt	nt	-19.2%	nt
Cc1ccc(C(=O)N/C(=C\c2ccc(-c3cccc([N+](=O)[O-])c3)o2)C(=O)NCCCN(C)C)cc1	50.1µM*	-37.7%	-1.5%	-25.3%	3.2%
CCOC(=O)c1c(NC(=O)/C(C#N)=C/c2ccc(OC)cc2)sc2c1CCC2	7.0%[59 µM]	3.0%	nt	-19.6%	14.7%
Cc1ccc(S(=O)(=O)N2CCN(Cc3ccccc3)CC2)c(C)c1NS(C)(=O)=O	1.5%[59 µM]	-6.6%	nt	-6.1%	33.0%
CSc1nnc2ccc(-c3cccs3)nn12	2.4%	4.8%	9.6%	-0.3%	21.7%
O=C(C[C@H]1C[C@H](C(=O)N2CCCCC2)[C@@]2(CCc3ccccc3)c3[nH]c4cc(-c5ccco5)ccc4c3CCN2C1=O)NCCN1CCOCC1	nt	nt	-16.1%	39.8µM*	20µM*
CCN(CC)C(=N)/C(C#N)=N/Nc1ccc(C)cc1	?	-33.1%	-20.5%	-26.9%	-3.7%
CCn1c(C(C)NC(=O)c2ccccc2C)n[nH]c1=S (configuration not stated)	nt	-12.5%	8.7%	?	44.7%
CCC(C)c1ccc(O)c(N)c1 (configuration not stated)	2.82µM*	-36.3%	-5.0%	?	-16.2%
COc1ccc(C2=CC3=C(Br)C(=O)C(C)(OC(=O)c4cccs4)C(=O)C3=CO2)cc1 (configuration not stated)	nt	nt	nt	28.2µM*	?
Cc1cc(C)c2c(=O)cc(C(=O)Nc3ccc(C)c(Cl)c3)oc2c1	?	-10.2%	nt	-10.4%	24.6%
COc1ccc(Br)cc1CNc1ccccc1	22.4µM*	50.1µM*	2.6%	17.8µM*	?
Cc1ccc(O)c(-c2n[nH]c3c2C(c2ccc(F)cc2)N(Cc2ccco2)C3=O)c1 (configuration not stated)	-31.5%[59 µM]	?	nt	?	-25.0%
CCCC(=O)NC1CC(=O)N(c2ccc3c(c2)OCCO3)C1 (configuration not stated)	-10.0%[59 µM]	-0.3%	nt	-6.8%	33.4%
CCN(CCCNC(=O)CN1N=C(c2ccccc2)CCC1=O)c1cccc(C)c1	14.1µM*	?	nt	?	?
CCCS(=O)(=O)c1c(S(=O)(=O)CCC)c2cnccn2c1C(=O)c1ccc(CC)cc1	-38.7%[59 µM]	-2.9%	-4.9%	-33.8%	10.9%
O=[N+]([O-])c1ccc(Nc2nc(NCCO)nc(N3CCCC3)n2)cc1	44.7µM*	2.6%	nt	-6.3%	20.0%
c1ccc(CN2CCN(CCOCCOc3cccc4ccccc34)CC2)cc1	nt	22.4µM*	-9.5%	1.78µM*	20µM*
C/C(=N\N=C1\NC(=O)CC(C(=O)O)S1)c1ccc(F)cc1 (configuration not stated)	0.3%[59 µM]	-21.2%	-3.5%	-19.9%	31.6%
Cc1cc(C)c2c(=O)n(CC(=O)Nc3cccc(Cl)c3C)sc2n1	0.282µM*	?	nt	2µM*	7.94µM*
SMILES	G9a block	BAZ2B block	L3MBTL1 block	JMJD2A Tudor	HP1b binding inh
CCCOc1ccc(N)cc1N	5.01µM*	28.2µM*	-10.2%	56.2µM*	?
Cc1cc(/C=N/n2cnnc2)c(C)n1-c1ccc(OCc2ccc(Cl)cc2Cl)cc1	15.7%[12.7 µM]	39.8µM*	nt	56.2µM*	?
Cc1ccc(NC(=O)CN2C(=O)c3ccccc3S2(=O)=O)c(C)c1	-14.6%	7.6%	nt	0.0%	27.6%
CCOC(=O)/C=C1\SCC(=O)N1CC(=O)NC(C)C	3.55µM*	7.2%	nt	-6.2%	8.8%
O=c1c(N2CCN(c3cccc(Cl)c3)CC2)csc2ccc(Cl)cc12	-45.9%[59 µM]	-0.7%	nt	?	45.2%[57 µM]
CC12CCC(C1)C(C)(C)C2=O (configuration not stated)	20.0%[59 µM]	nt	nt	nt	nt
Nn1c(-c2ccccc2Cl)nnc1-c1ccccc1Cl	3.55µM*	-12.4%	4.7%	-28.5%	22.1%
Cn1ccc(C(=O)NC(=S)N2CCSCC2)n1	12.6µM*	-18.5%	1.2%	50.1µM*	?
Cc1oc2c(cc(NS(=O)(=O)c3ccc4c5c(cccc35)C(=O)N4)c3ccccc32)c1C(=O)OC(C)C	20µM*	-23.6%	-9.7%	-31.0%	-6.4%
Cc1ccc(C(=O)N/C(=C/c2ccco2)C(=O)NCc2ccco2)cc1	44.7µM*	-16.1%	nt	-23.2%	3.3%
Cc1ccccc1Nc1c(-c2ccccn2)nc2ccccn12	39.8µM*	10µM*	nt	50.1µM*	-4.7%
O=C(NCCCn1ccnc1)c1ccco1	-24.6%[12.7 µM]	?	3.6%	?	8.9%
CCOC(=O)c1ccc(N2C(=O)CC(N3CCCC(C)C3)C2=O)cc1 (configuration not stated)	10µM*	3.5%	nt	-6.3%	40.2%
Cc1cc(C(=O)N/N=C/c2cccc([N+](=O)[O-])c2O)n[nH]1	22.8%[59 µM]	31.6µM*	?	50.1µM*	30.9%
COc1ccccc1N1CCN(C2CCCN(S(=O)(=O)c3ccc(C)cc3)C2)CC1 (configuration not stated)	56.2µM*	-32.5%	nt	-30.6%	6.0%
CC(C)C[C@H](NS(=O)(=O)c1ccc(Br)cc1)C(=O)O	-43.8%	4.0%	nt	89.1µM*	-6.5%
Cc1ccc2[nH]c3c(N4CCN(Cc5ccc6c(c5)OCO6)CC4)ncnc3c2c1	50.1µM*	?	-3.5%	nt	nt
C#CCOCCOCCOCCNc1nc(N2CCN(C(=O)Cn3cc(CCCN=C(N)N)nn3)CC2)nc(N2CCN(C(=O)[C@H]([C@@H](C)CC)n3cc(CCCN=C(N)N)nn3)CC2)n1	22.4µM*	?	-0.6%	nt	nt
COc1cc(C)c(CNc2cc(C)cc(C)c2)cc1C	?	?	nt	89.1µM*	-16.2%
COC(=O)c1ccc(NC(=O)c2c(NCc3ccc(OC)c(OC)c3)sc3c2CCCC3)cc1	?	-38.7%	nt	?	-8.4%
CCn1cc(C(=O)N2CCN(c3ccc(OC)cc3)CC2)c(=O)c2cc(S(=O)(=O)N(C)C3CCCCC3)ccc21	-3.0%[59 µM]	nt	nt	-7.7%	8.7%
CCCn1nnnc1NC(=O)CSc1ccc(Cl)cc1	6.0%[12.7 µM]	?	-2.0%	?	34.0%

Bioassay records deposited in PubChem by National Center for Advancing Translational Sciences (NCATS).
